For part of these data: Potency and affinity values are given separately. Activity calls are given as the source filed them.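 The calls were made as follows, unless noted: active = fitted half-maximal concentration within 10 nM to 100 µM, steepness 0.5 to 2, significant signal drop, low assay interference; inactive = the rest.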
Experiments:
[1] = molecular target: Cell division control protein 42 homolog (Homo sapiens) (UniProt P60953); test: inhibition of fluorescent GTP binding to constitutively active Cdc42 – biochemical, multiplex bead flow cytometry, Bodipy-FL-GTP, dose response (AID 1333;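 active = fitted half-maximal concentration within the tested dose range, moderate curve steepness, a statistically real signal drop, and little compound fluorescence or tag-binding interference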); settings: bead-based flow cytometry; series mostly up to 100 µM
Cell division control protein 42 homolog (Homo sapiens), sequence (P60953 whole entry, looked up): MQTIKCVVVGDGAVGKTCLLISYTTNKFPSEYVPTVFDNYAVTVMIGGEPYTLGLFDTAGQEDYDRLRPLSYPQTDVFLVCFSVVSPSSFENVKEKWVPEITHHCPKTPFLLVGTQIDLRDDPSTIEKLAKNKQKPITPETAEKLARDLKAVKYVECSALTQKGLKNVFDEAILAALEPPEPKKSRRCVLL

[2] = molecular target: Cell division control protein 42 homolog (Homo sapiens) (UniProt P60953); test: inhibition of fluorescent GTP binding to wildtype Cdc42 – biochemical, multiplex bead flow cytometry, Bodipy-FL-GTP, dose response (AID 1334;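 active = fitted half-maximal concentration within the tested range, moderate curve steepness, significant signal drop, and little compound fluorescence or bead-linkage interference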); settings: bead-based flow cytometry, Bodipy-FL-GTP binding to GST-Cdc42; at 100 µM (top of the series) unless noted
[3] = molecular target: GTPase HRas (Homo sapiens) (UniProt P01112); test: Ras wt fluorescent GTP loading blockade – biochemical, wildtype, multiplex bead flow cytometry, dose response (AID 1335); settings: bead-based flow cytometry, Bodipy-GTP binding to GST-Ras; at 100 µM (top of the series) unless noted
GTPase HRas (Homo sapiens), sequence (P01112 whole entry, looked up): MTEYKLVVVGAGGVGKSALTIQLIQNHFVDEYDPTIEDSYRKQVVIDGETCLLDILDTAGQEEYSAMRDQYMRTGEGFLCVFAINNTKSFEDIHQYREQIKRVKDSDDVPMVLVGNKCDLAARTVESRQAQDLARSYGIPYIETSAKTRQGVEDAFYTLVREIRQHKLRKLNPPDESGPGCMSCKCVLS

[4] = system: Ras-related protein Rab-7a (dog), GTP binding; test: blockers of fluorescent GTP binding to Rab7 – biochemical, wildtype, multiplex bead flow cytometry, dose response (AID 1336; call rule not given here); settings: bead-based flow cytometry; series mostly up to 100 µM
[5] = molecular target: Ras-related C3 botulinum toxin substrate 1 (Homo sapiens) (UniProt P63000); test: inhibition of wildtype Rac1 nucleotide loading – biochemical, multiplex bead flow cytometry, dose response (AID 1340;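 active = dose curve with midpoint inside tested range, moderate steepness, plateau gap beyond fit error, low compound glow and bead-link interference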); settings: GST-Rac1 beads, Bodipy-FL-GTP binding; at 100 µM (top of the series) unless noted
[6] = molecular target: GTPase HRas (Homo sapiens) (UniProt P01112); test: blockade of GTP loading onto mutant Ras – biochemical, activated mutant, multiplex bead flow cytometry, dose response (AID 1341;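 active = dose-response curve with midpoint inside the tested range, moderate steepness, significant amplitude and little compound fluorescence or bead-attachment interference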;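 also: GST-tagged constitutively activated Ras mutant immobilized on beads and multiplexed with other GTPases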); settings: bead-based flow cytometry, Bodipy-FL-GTP binding; series mostly up to 100 µM

Structure (SMILES)	outcome [1]	fluorescence, percent of control (lower = inhibition) [2] [%]	GTP binding, percent of control [3]	outcome [4]	GTP binding signal, raw median fluorescence (lower = inhibition) (MCF (arbitrary fluorescence units)) [5]	outcome [6]
COc1ccc(C(=O)O)c(OCc2ccccc2C)c1	inactive	62.5	208%	inactive	57.3	inactive
Nc1[nH]n2c(=O)c3c(nc2c1N=Nc1ccc(Cl)cc1)CCCC3	inactive	61.6	49.2%	inactive	188	inactive
O=C(CN1C(=O)S/C(=C/c2cccnc2)C1=O)N1CCOCC1	inactive	54.1	68.5%	inactive	221	inactive
CC(C)NC(=O)C12CC3CC(C1)CC(n1cnc(Cl)n1)(C3)C2	inactive	41.5	89.6%	inactive	319	inactive
COc1ccc(-c2nnc(S/C(=C/c3ccc(Cl)cc3)C(=O)O)o2)cc1	inactive	35.8	81.6%	inactive	218	inactive
O=S(=O)(N/N=C\c1cccnc1)c1ccccc1	inactive	53.2	67.9%	inactive	227	inactive
Cc1cccc(CCNc2ncccc2C(=O)O)c1	inactive	122	337%	inactive	101	inactive
C=CCN1C(=O)/C(=C/c2ccc(N(C)C)cc2)S/C1=N\c1nnc(CC)s1	inactive	74.8	90.2%	inactive	231	inactive
O=C(CSc1ncnc2scc(-c3ccccc3)c12)N1CCN(Cc2ccc3c(c2)OCO3)CC1	inactive	45.2	63.6%	inactive	196	inactive
Cc1nc2cc(C(=O)NCc3ccc4c(c3)OCO4)ccc2n1-c1ccc(Br)cc1	inactive	42.6	62.2%	inactive	172	inactive
Cc1ccc(N=Nc2c(N)[nH]n3c(=O)cc(-c4ccccc4)nc23)cc1	inactive	64.1	125%	inactive	118	inactive
Cc1cc(C)n2nc(C(=O)Nc3cccc(S(=O)(=O)N4CCCC4)c3)nc2n1	inactive	33.5	78.7%	inactive	227	inactive
COc1ccc2c(c1)c(C(=O)O)cn2CCOc1ccccc1C	inactive	61.2	204%	inactive	59.4	inactive
CCOC(=O)CNC(=O)c1cccnc1SCCc1ccccc1	inactive	46.7	125%	inactive	65	inactive
COc1cccc(C2CC(c3ccccc3)Nc3ncnn32)c1 (stereo not given)	inactive	38.6	80.1%	inactive	242	inactive
O=C(Nc1cnn(C23CC4CC(CC(C4)C2)C3)c1)c1cnn2cccnc12	inactive	41.2	94.2%	inactive	324	inactive
O=C(O)CCN1C(=O)/C(=C\c2ccc(-c3nc4ccccc4s3)o2)SC1=S	inactive	54.9	63.4%	inactive	88.8	inactive
N#C/C(=C/c1ccc(O)c([N+](=O)[O-])c1)C(=O)Nc1ccccc1	inactive	31.5	77.4%	inactive	193	inactive
Cn1cccc1/C=C1\SC(=S)N(NC(=O)c2ccccc2Cl)C1=O	inactive	24.6	62.8%	inactive	178	inactive
NS(=O)(=O)c1ccc(Nc2nc(-c3ccc(O)cc3O)cs2)cc1	inactive	25.1	67.8%	inactive	152	inactive

Structure (SMILES)	outcome [1]	fluorescence, percent of control (lower = inhibition) [2] [%]	GTP binding, percent of control [3]	outcome [4]	GTP binding signal, raw median fluorescence (lower = inhibition) (MCF (arbitrary fluorescence units)) [5]	outcome [6]
O=[N+]([O-])c1ccc(/C=C/C2=NN(c3ccccc3)C(c3ccco3)C2)cc1 (stereo not given)	inactive	135	132%	inactive	258	inactive
CCOc1cc(/C=N/NC(=O)c2cc(-c3cccnc3)nc3ccccc23)ccc1O	inactive	33.8	80.2%	inactive	188	inactive
Cc1nc2nc(SCC(=O)O)nn2c(C)c1Cc1c(F)cccc1Cl	inactive	28.4	75.3%	inactive	221	inactive
C=CC#CC[N+]1(CC#Cc2ccccc2)CCOCC1	inactive	97.9	95.4%	inactive	537	inactive
COc1ccc(-c2nn3c(-c4ccccn4)nnc3s2)cc1OC	inactive	43	52.9%	inactive	137	inactive
Cc1nn2c(-c3cccc(NC(=O)c4ccco4)c3)nnc2c2ccccc12	inactive	37.4	51% [at 33.3 µM]	inactive	136	inactive
Oc1ccc(NC(=S)N=Nc2c(O)[nH]c3ccc(Br)cc23)cc1	inactive	33.1	78.4%	inactive	200	inactive
CCC1CCCCN1S(=O)(=O)c1ccc(NC(=O)CSc2ncccc2C(=O)O)cc1 (stereo not given)	inactive	43.1	57.5%	inactive	109	inactive
COC(CNC(=O)C1CCCN1C(=O)OCc1ccccc1)OC (stereo not given)	inactive	46.2	90.5%	inactive	333	inactive
NC(=O)c1c(NC(=O)c2cnccn2)sc2c1CCCC2	inactive	94.1	134%	inactive	217	inactive
O=C(CSc1ccc2nnc(-c3ccccn3)n2n1)Nc1nccs1	inactive	28.8	61.7%	inactive	124	inactive
O=c1[nH]c(=O)c2nnc(N/N=C\c3ccc(O)cc3)nc2[nH]1	inactive	32.2	69.1%	inactive	147	inactive
Cc1c(Cl)c([N+](=O)[O-])nn1Cc1ccc(C(=O)N/N=C\c2ccccn2)o1	inactive	38.5	53%	inactive	95.4	inactive
Cc1ccccc1OCCn1cc(C(=O)O)c2cccc(C)c21	inactive	53.7	200%	inactive	53.4	inactive
CC1=C(C#N)c2nc(N)c(C#N)c(C)c2/C1=C\c1ccc(-c2ccccc2C(=O)O)o1	inactive	30.1	74.4%	inactive	159	inactive
Cc1cccc(C)c1CCNc1ncccc1C(=O)O	inactive	76.7	245%	inactive	67.9	inactive
O=C(COc1ncnc2cc([N+](=O)[O-])ccc12)NC(=O)NC1CCCCC1	inactive	31.6	70.8%	inactive	153	inactive
CCOc1ccccc1C(=O)Nc1cccc(-c2ccc3nncn3n2)c1	inactive	33.5	73.1%	inactive	194	inactive
Cc1ccc(OCc2ccc(C(=O)O)o2)cc1C	inactive	61.7	90.6%	inactive	34.8	inactive
COc1ccc2cc(C)c3nnc(SCc4cccnc4)n3c2c1	inactive	32.1	76.7%	inactive	221	inactive

Structure (SMILES)	outcome [1]	fluorescence, percent of control (lower = inhibition) [2] [%]	GTP binding, percent of control [3]	outcome [4]	GTP binding signal, raw median fluorescence (lower = inhibition) (MCF (arbitrary fluorescence units)) [5]	outcome [6]
Cc1cccc(CNc2nc(C)ccc2C(=O)O)c1	inactive	60.7	218%	inactive	58	inactive
COCCCNc1nc(=S)[nH]c2cc(OC)c(OC)cc12	inactive	32.5	41.5%	inactive	99	inactive
Cc1ccc(/C=C2\SC(=S)N(C(Cc3ccccc3)C(=O)O)C2=O)cc1 (stereo not given)	inactive	28.1	81.2%	inactive	212	inactive
C=CCSc1nc(N)c(C#N)c(-c2ccc(C)cc2)c1C#N	inactive	35	83.1%	inactive	262	inactive
C=CCn1c(COc2ccc(F)cc2)nnc1SCC(=O)c1c[nH]c2c(CC)cccc12	inactive	50.5	60.7%	inactive	190	inactive
O=[N+]([O-])c1cc2oc3c(c2c(C=NCc2ccccc2)c1O)CCCC3	inactive	44.5	58.7%	inactive	179	inactive
COc1ccc(C(=O)N/N=c2\oc3ccccc3cc2C(N)=O)cc1	inactive	36.1	82.6%	inactive	207	inactive
O=C(C#Cc1ccc(-c2ccccc2)cc1)c1ccc([N+](=O)[O-])cc1	inactive	44.5	196%	inactive	51.8	inactive
O=C(O)c1cn(CCOc2ccccc2Cl)c2ccccc12	inactive	99.8	110%	inactive	86	inactive
O=C(c1nn2c(C(F)(F)F)cc(-c3ccc(F)cc3)nc2c1Cl)N1CCOCC1	inactive	48.9	62.6%	inactive	189	inactive
O=C(CCNS(=O)(=O)c1cccc2nsnc12)N1CCN(c2ccccn2)CC1	inactive	52.4	64.7%	inactive	203	inactive
O=[N+]([O-])c1ccccc1/C=C/C=N/n1c(-c2ccco2)n[nH]c1=S	inactive	28.1	72.9%	inactive	221	inactive
O=C(O)c1ccccc1C(=O)OCc1ccccc1	inactive	105	365%	inactive	408	inactive
O=C(O)C1=C[C@H](c2ccc(C(F)(F)F)cc2)C[C@H](OCc2ccc(CO)cc2)O1	inactive	30.2	87.2%	inactive	246	inactive
COc1ccccc1OCCn1cc(C(=O)O)c2c(Cl)cccc21	inactive	48.6	191%	inactive	52	inactive
CCCCCN1CC(O)=C(c2ccccc2)C1=N	inactive	82.3	158%	inactive	179	inactive
O=C(Cc1ccc(Nc2nc(=S)[nH]c3ccccc23)cc1)NC1CCCCC1	inactive	25.9	61.6%	inactive	153	inactive
COc1ccc(OC)c(CNCc2sc(C(=O)O)cc2C)c1	inactive	59.9	81.9%	inactive	32.8	inactive
COc1cc(/C=N/NC(N)=O)cc([N+](=O)[O-])c1O	inactive	35.1	78.6%	inactive	175	inactive
CCOC(=O)Cn1nnnc1C(CC)N(Cc1ccccc1)Cc1cc2cc(C)ccc2[nH]c1=O (stereo not given)	inactive	83.7	155%	inactive	182	inactive

Reference: PubChem BioAssay
